# Compound activity as filed in PubChem.
# In the library only some 7.4% were active in any assay of this set; here they are far more common.
# ELG1 genotoxic: qHTS screen for small molecules that induce genotoxicity in human embryonic kidney (HEK293T) cells expressing luciferase-tagged ELG1; HEK293T ELG1-luciferase reporter, luminescence, 16 h; Potency, µM (highest dose often 46 µM), actives largely listed as activators; 1.3% of 330,000 active; note: nearly all actives have a fitted effect of over 60% in size
#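 Luminescence read-out: rising ELG1-luciferase signal, reflecting elevated ELG1 protein under genetic stress, flags genotoxic compounds. Cells were treated for 16 hr at 37 °C before ONE-Glo detection.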
# NPC1 promoter act: qHTS Assay for NPC1 Promoter Activators; Huh7 NPC1 promoter luciferase reporter, 24 h; 2.4% of 320,000 active; Potency, µM (highest dose often 9.22 µM), actives largely listed as activators; AID 485313, 2010; note: nearly all actives have a fitted effect of over 60% in size
#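 Quantitative HTS used a cell-based reporter: Huh7 cells stably bearing the NPC1 promoter upstream of luciferase were treated with compounds for 24 h, and promoter activation was read as luminescence.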
# Luc counter: Counterscreen for Luciferase (Kinase-Glo TM) Inhibition; Kinase-Glo luciferase, ATP luminescence, 8 min; 0.28% of 200,000 active; AID 1379, 2008; Potency, µM (highest dose often 38.3 µM), hits mostly inhibitors; Luciferin 4-monooxygenase (Photuris pensylvanica), Q27757; note: nearly all actives have a fitted effect of over 60% in size
#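 Recombinant Kinase-Glo luciferase, 10 uM ATP (linear range), luciferin; imidazole pH 7.2 / KCl / MgCl2 / Tween / BSA buffer; 8 min RT; luminescence.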
# SMN2 splice up: qHTS Assay for Enhancers of SMN2 Splice Variant Expression; HEK293 SMN2-luciferase splicing reporter, luminescence, 30-36 h; Potency, µM (titrated, usually from 46.1 µM), actives largely listed as activators; 2.8% of 210,000 active; note: nearly all actives have a fitted effect of over 55% in size
#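 qHTS luciferase splicing reporter: luminescence rises when SMN2 exon 7 is included in transfected HEK293 cells. Compound exposure lasted 30-36 h at 37C, with 4.5 mM final sodium butyrate as control, followed by a ONE-Glo read.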
# Rab9 prom act: qHTS Assay for Rab9 Promoter Activators | Huh7 Rab9 promoter-luciferase reporter, luminescence, 24 h | 2.8% of 320,000 active | Potency, µM (series often up to 9.22 µM), hits mostly activators | AID 485297, 2010; note: nearly all actives have a fitted effect of over 60% in size
#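 Quantitative HTS format; Huh7 Rab9-luciferase reporter cells (1500/well) receive compound 2 h post-plating, incubate 24 h at 37 °C, then get luciferase reagent for 10 min before luminescence reading.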
# FLuc modulator: qHTS profiling assay for firefly luciferase inhibitor/activator using purifed enzyme and Km concentrations of substrates (counterscreen for miR-21 project); purified FLuc, Km substrates, luminescence inhibition; 6.9% of 360,000 active; AID 588342, 2011; Potency, µM (doses to about 57.5 µM), hits mostly inhibitors; Luciferin 4-monooxygenase (Photinus pyralis), P08659; note: nearly all actives have a fitted effect of over 55% in size
# Target sequence (P08659 whole entry, looked up): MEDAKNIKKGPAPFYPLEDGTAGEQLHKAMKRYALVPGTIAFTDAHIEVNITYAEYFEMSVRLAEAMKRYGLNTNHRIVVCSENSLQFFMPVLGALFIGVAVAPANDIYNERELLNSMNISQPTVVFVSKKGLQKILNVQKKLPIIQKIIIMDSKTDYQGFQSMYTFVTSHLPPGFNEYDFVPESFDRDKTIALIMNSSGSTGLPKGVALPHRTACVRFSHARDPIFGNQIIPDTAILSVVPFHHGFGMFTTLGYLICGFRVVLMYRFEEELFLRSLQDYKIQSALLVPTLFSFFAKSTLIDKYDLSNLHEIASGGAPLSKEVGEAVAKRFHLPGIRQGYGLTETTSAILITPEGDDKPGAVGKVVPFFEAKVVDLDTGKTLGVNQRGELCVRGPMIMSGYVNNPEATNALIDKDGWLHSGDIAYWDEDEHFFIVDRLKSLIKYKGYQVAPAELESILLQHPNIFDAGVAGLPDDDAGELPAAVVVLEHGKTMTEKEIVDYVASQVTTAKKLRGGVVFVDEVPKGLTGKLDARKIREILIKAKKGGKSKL
#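 Purified P. pyralis luciferase (10nM final) with 10uM D-luciferin and 10uM ATP (Km levels) in 50mM Tris acetate pH 7.5, 10mM Mg acetate, 0.01% Tween-20, 0.05% BSA; qHTS 6-point titration, ~60 µM downward; luminescence read.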
# Numbers stand for hits; 0 = inactive; ? = inconclusive; - = no result given; [ ] = another dose, or the depositor's remark. Calls come from the whole dose curve; as a rule, active = well fitted curve in the direction sought with a large enough effect; inconclusive = small, poorly fitted or top-dose-only effect, or another doubt; inactive = no such curve, though single readings can be large; an effect the other way counts as inactive or inconclusive.
SMILES,ELG1 genotoxic,NPC1 promoter act,Luc counter,SMN2 splice up,Rab9 prom act,FLuc modulator
Cc1ccc(C(=O)c2coc3c2C(=O)C(=O)c2ccccc2-3)cc1,14µM,0,0,0,0,?
CCN(CC)S(=O)(=O)c1cccc(NC(=O)c2ccc(Br)cc2)c1,0,0,0,0,0,?
CCN(CC)c1cc(-c2ccccc2)ncn1,0,0,0,0[1.84 µM],0,?
Cc1nnc(NC(=O)C2COc3ccccc3O2)s1 (centres undefined),?,?,0,0,?,24µM
Clc1ccc(/C=N/Nc2ccccn2)cc1,?,?,0,-,3.2µM,6.7µM
COc1ccc(Nc2nc3ccccc3n3cnnc23)cc1,0,0,0,?,0,0
COc1ccc(/C=C2\CCn3c2nc2ccccc2c3=O)cc1OC,?,3.55µM,-,-,2.51µM,8.49µM
O=C(COC(=O)c1ccccc1Nc1ccccc1)c1ccccc1,0,0,0,0,0,13µM
Cc1ccc(C2(c3noc(CN(C)Cc4cccnc4)n3)CCCC2)cc1,0,0,0,-,0,0
CC(=O)Nc1ccc(O)c(-c2nc3ccccc3s2)c1,?,0,0,0,?,?
COc1ccc(NC(=O)/C=C/c2cccc(F)c2)cn1,?,2µM,0,11µM,2.2µM,7.6µM
COc1ccccc1NC(=O)Cc1noc(CSc2nnc(C)n2C)n1,0,0,0,0,0,0
COc1cc(OC)cc(C(=O)NCCc2csc(-c3ccc(C(F)(F)F)cc3)n2)c1,-,-,-,-,-,0
CCOC(=O)c1c(C)[nH]c(C(=O)COC(=O)CCSc2ccccc2)c1C,?,0,0,0,0,17µM
CCOc1ccc(NC(=O)c2nn(C)cc2Br)cc1,?,?,-,-,3.16µM,7.57µM
CCOC(=O)c1ccc(S(=O)(=O)N2CCN(Cc3cc4c(cc3O)OCO4)CC2)cc1,0,0,-,-,0,0
Cc1ccc([N+](=O)[O-])cc1NC(=O)c1ccc2c(c1)OCO2,0,0,0,0,0,0
O=c1c2c(nc3c(-c4ccc(Cl)cc4)c[nH]n13)CCCC2,0,0,0,0,0,0
O=C(COc1ccc2c(c1)OCO2)NCc1cccs1,0,-,-,-,-,-
COc1ccccc1CCNC(=O)Cc1ccc(NC(=O)N2CCSc3ncccc32)cc1,-,-,-,-,-,0
Cc1cc(Cl)ccc1N(CC(=O)NCCSCc1ccco1)S(C)(=O)=O,0,0,0,-,0,0
CCOc1ccc(CC(=O)NCC(c2cccs2)S(=O)(=O)c2ccc(F)c(C)c2)cc1 (centres undefined),-,-,-,-,-,0
O=C1N/C(=N\N=C\c2ccc3ncccc3c2)SC1Cc1ccc(SC(F)F)cc1 (centres undefined),?,?,0,12.6µM,?,0.536µM
COc1ccc(/C=C/C(=O)Nc2ccccc2C(F)(F)F)cc1OC,0,0,-,-,0,0
N/C(Cc1ccc([N+](=O)[O-])cc1)=N\OC(=O)COc1ccccc1Cl,0,0,0,0,0,0
SMILES,ELG1 genotoxic,NPC1 promoter act,Luc counter,SMN2 splice up,Rab9 prom act,FLuc modulator
O=C(CN1C(=O)CCC1=O)Nc1nc(-c2nc3ccccc3s2)cs1,?,?,0,13µM,2.8µM,11µM
Cc1nc(Nc2ccccc2)sc1-c1ccccc1,?,1.3µM,-,-,0.4µM,0.34µM
CCN(CC)c1ccc(/C=C/c2ccc3ccc(OC)cc3[n+]2CC)cc1,0,0,-,-,0,?
O=S(=O)(c1ccccc1)N(CC(O)COc1ccccc1)c1ccccc1 (centres undefined),0,0,-,-,0,0
CCOC(=O)c1ccc(NC(=O)Nc2ccon2)cc1,7.3µM,0,-,-,0,19µM
CCN(CC)C(=O)CSc1nnc(-c2ccccc2)o1,16.4µM,?,0,0,3.55µM,?
O=C(Nc1nccs1)c1ccc(Cl)s1,?,?,0,0,?,?
Cc1cccc(CSc2ccc(S(=O)(=O)N3CCCC3)cn2)c1,0,0,-,-,0,0
